Assay outcomes as filed in PubChem BioAssay.
Compounds with a hit are over-represented: about 1.7% of the library has one in this group of screens.
TLR9-MyD88 inh = TLR9-MyD88 interaction inhibition. hit rate 0.21% among 340,000. Q9NR96+Q99836. CHO BLA complementation TLR9-MyD88, CCF4 FRET ratio. AID 504734. inhibition, % at 4.98 µM;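 active = inhibition above the mean over all tested compounds plus 3 SD, cut at about 21% in these data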;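 note: 0% = DMSO only wells and 100% = clavulanate BLA inhibitor control wells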
Target sequence (Q99836 whole entry, looked up): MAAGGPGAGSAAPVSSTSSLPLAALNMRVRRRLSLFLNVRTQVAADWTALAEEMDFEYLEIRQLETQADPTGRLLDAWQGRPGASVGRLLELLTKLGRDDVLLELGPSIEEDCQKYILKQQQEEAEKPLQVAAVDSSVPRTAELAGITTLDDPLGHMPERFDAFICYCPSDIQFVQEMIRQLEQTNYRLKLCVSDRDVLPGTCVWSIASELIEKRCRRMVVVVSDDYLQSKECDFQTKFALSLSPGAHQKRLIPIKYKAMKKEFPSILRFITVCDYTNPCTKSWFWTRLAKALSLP
Target sequence (Q9NR96 whole entry, looked up): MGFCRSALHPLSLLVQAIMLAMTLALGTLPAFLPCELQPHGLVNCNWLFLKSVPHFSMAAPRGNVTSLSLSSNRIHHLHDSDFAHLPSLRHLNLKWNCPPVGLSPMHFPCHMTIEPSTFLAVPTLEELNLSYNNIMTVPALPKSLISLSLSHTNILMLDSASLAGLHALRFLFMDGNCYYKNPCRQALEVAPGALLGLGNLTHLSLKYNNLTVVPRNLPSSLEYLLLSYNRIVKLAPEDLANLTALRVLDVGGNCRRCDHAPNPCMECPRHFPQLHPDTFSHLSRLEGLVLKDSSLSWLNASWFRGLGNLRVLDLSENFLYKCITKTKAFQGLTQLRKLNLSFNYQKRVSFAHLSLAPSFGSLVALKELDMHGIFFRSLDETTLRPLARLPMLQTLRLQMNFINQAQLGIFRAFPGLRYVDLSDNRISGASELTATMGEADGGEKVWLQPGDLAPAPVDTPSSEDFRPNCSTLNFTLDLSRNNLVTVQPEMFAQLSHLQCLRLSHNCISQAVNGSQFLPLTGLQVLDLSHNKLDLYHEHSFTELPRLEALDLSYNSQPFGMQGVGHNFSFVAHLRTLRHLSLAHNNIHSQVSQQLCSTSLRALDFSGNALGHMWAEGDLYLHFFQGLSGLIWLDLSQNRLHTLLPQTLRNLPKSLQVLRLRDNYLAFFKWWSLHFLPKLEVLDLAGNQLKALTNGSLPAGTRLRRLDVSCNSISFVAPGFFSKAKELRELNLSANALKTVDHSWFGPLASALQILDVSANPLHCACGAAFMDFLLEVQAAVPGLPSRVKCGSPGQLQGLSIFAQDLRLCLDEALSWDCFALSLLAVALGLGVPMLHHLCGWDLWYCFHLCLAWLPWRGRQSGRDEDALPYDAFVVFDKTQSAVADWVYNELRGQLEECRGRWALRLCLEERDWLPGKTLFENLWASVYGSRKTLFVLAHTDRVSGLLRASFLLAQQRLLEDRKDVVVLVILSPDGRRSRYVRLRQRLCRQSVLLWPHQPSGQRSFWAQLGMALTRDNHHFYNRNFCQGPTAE
ABCB6 inh 2 = human ABCB6 transporter inhibition. Q9NP58. K562-ABCB6 porphyrin accumulation, flow cytometry, 1 h; stronger effect = lower value. fluorescence ratio to DMSO, % at 10 µM. hit rate 0.19% among 360,000. AID 602162;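 active = fluorescence ratio to DMSO below 75%, the collection mean minus 3 SD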;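 note: signal is porphyrin accumulated inside mitochondria; 100% equals median channel fluorescence of DMSO control wells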
Myeloid diff MLP = compounds promoting myeloid differentiation. AID 624256. calls only at 10 µM. ER-HoxA9 myeloid progenitors, lysozyme-GFP differentiation, flow cytometry. hit rate 1% among 360,000;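 active = normalized GFP-positive differentiation at or above the plate's own cutoff, the solvent-only control mean plus 3 SD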;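 note: cells exposed to compound for four days before flow analysis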
NOD2 RIPK2 PPI = blocks binding of human NOD2 to RIPK2; inhibition, % at 4.98 µM; AID 624267; CHO BLA complementation NOD2-RIPK2, CCF4 ratio; O43353; hit rate 0.38% among 360,000; in the data active = inhibition above about 21%;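 note: 0% = vehicle only and 100% = reference blocker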
TLR4-MyD88 BLA = TLR4-MyD88 interaction inhibition in cells; O00206+Q99836; inhibition, % at 8.4 µM; HeLa CL3-4 TLR4/MyD88 BLA complementation, FRET ratio; hit rate 0.18% among 200,000; in the data active = inhibition above about 25%;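 note: 0% = vehicle and 100% = reference inhibitor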
* = called active by the depositor; i = inactive; nt = no result given; + = active, no number.

SMILES	TLR9-MyD88 inh	ABCB6 inh 2	Myeloid diff MLP	NOD2 RIPK2 PPI	TLR4-MyD88 BLA
Cc1ccc[n+](C2C(c3ccc([N+](=O)[O-])cc3)C(C#N)=C([S-])NC2(O)C2CC2)c1 (centres undefined)	1.5	105.0	i	-4.8	-8.7
COCCOC(=O)c1[nH]c2c(c1C)C(=O)C(C(=O)OC)C(C)C2 (centres undefined)	-0.6	100.0	i	-4.2	-3.3
Cc1cccc2c1NC(=O)/C2=C\C(=O)c1cccs1	-1.6	103.0	i	6.8	7.4
Cc1c(C(=O)O)c(C(=O)O)c2n1CCS2	3.7	105.0	i	4.0	nt
COc1ccc(C(=O)Nc2cccc(S(C)(=O)=O)c2)cc1OC	-8.1	95.0	i	-13.9	-9.5
Cc1cc(NC(=O)CSc2nc(-c3cccs3)cc(C(F)(F)F)n2)no1	7.9	95.0	+	-13.2	6.3
COc1ccc(N2CCN(C(=O)[C@@H]3CCCN3C3=NS(=O)(=O)c4ccccc43)CC2)cc1	-10.7	101.0	i	-3.8	nt
C=C(C)CNC(=S)N/N=C1\CCCCc2ccccc21	-2.1	95.0	i	1.7	2.5
N#Cc1ccc(C(=O)OCC(=O)Nc2cccnc2Cl)cc1	3.4	97.0	i	-7.7	nt
CSc1ccc(C2=C/C(=C3/SC(=S)NC3=O)c3ccccc3O2)cc1	0.6	153.0	+	-8.7	nt
C#CCOCCOCCOCCNc1nc(N2CCN(C(=O)CCCCCCCCCCNC(=O)[C@@H](CCSC)n3cc(CCO)nn3)CC2)nc(N2CCN(C(=O)CCCCCCCCCCNC(=O)[C@H](CCCN=C(N)N)n3cc(C[C@@H](C)CC)nn3)CC2)n1	-0.8	96.0	i	41.3*	nt
Cc1ccc(S(=O)(=O)N2CCN(C(=O)COC(=O)c3cncc(Br)c3)CC2)c(C)c1	-0.4	101.0	i	-9.8	nt
CN1/C(=C\C(=O)CN2C(=O)NC3(CCCCCC3)C2=O)C(C)(C)c2ccccc21	-7.8	502.0	+	-2.0	5.4
CCN(CC)CCNc1ccc(CO)c2oc3ccccc3c(=O)c12	-0.2	95.0	+	-4.2	nt
CCc1ccc(-c2cc(C(F)(F)F)n3nc(C(=O)Nc4c(C)nn(Cc5ccccc5Cl)c4C)cc3n2)s1	4.4	97.0	i	-1.6	3.4
COc1cccc(OCCOCCN(C)CCO)c1	-7.5	162.0	+	6.6	0.8
COc1cc([N+](=O)[O-])ccc1-c1ccc(/C=N/NC(N)=O)o1	16.1	145.0	+	4.8	nt
COc1ccc(-c2oc3ccc(N4CCOCC4)cc3c2C#Cc2ccc(N)cc2)cc1	1.3	106.0	+	-2.7	nt
CC/C(=N\NC(=O)c1nnn(-c2nonc2N)c1CN(C)c1ccccc1)c1ccccc1	-8.5	96.0	i	7.2	nt
CN1/C(=C\C(=O)CSc2cccc[n+]2[O-])C(C)(C)c2ccccc21	-0.3	219.0	i	-7.7	0.0
CC1=CC(C)(C)n2c(O)c(N=NC(N)=S)c3c(C)ccc1c32	-3.6	94.0	+	-11.1	5.2
Cc1ccc(Cc2c(C)nc3c(C(=O)O)cnn3c2C)cc1	nt	nt	nt	nt	-1.2
C/C(O)=C\c1nc2ccccc2oc1=O	11.8	108.0	+	3.9	-7.0
CC1CN(CC(=O)Nc2nc(-c3ccc(Cl)cc3)cs2)CC(C)O1 (centres undefined)	1.9	220.0	+	13.2	nt
CC(C)n1c(SCC(=O)N2c3ccccc3Sc3ccccc32)nc2c1c(=O)n(C)c(=O)n2C	-0.1	96.0	+	-3.4	-3.6
COc1ccc(NC(=O)CCNS(=O)(=O)c2ccc3c(c2)c(=O)n(C)c(=O)n3C)c(OC)c1	-7.3	102.0	+	-3.6	3.9
Cc1cn([C@H]2C[C@H](N=[N+]=[N-])[C@@H](CO)O2)c(=O)[nH]c1=O	1.4	90.0	+	-13.4	8.1
C=C1C(=O)C=C2CN(C(=O)c3ccccc3)[C@@](Cc3ccc(F)cc3)(C(=O)OC)[C@@H]12	9.2	105.0	+	48.2*	-7.7
